Among the data in PubChem BioAssay AID1159580 (chemical genetic matrix, 2015) are normalized growth values, retold here.

The experiment in a line: chemical genetic growth profiling, strain panel (AID 1159580).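 Note: tested at 20 µM; growth read once vehicle control cultures reached saturation at 30 °C; 1 = growth at the plate median or of vehicle wells; lower values mean less growth of the strain.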 As to conditions: S. cerevisiae deletion strains, growth OD.
The mark [1] stands for this setting: locus YAL013W, strain DEP1, active compounds read low.
[2] abbreviates: locus YBR229C, strain ROT2, active compounds read low.
The mark [3] stands for this setting: locus YDL101C, strain DUN1, active compounds read low.
The mark [4] stands for this setting: locus YDR150W, strain NUM1, active compounds read low.
The mark [5] stands for this setting: locus YEL061C, strain CIN8, active compounds read low.
Where [6] appears, read: locus YGR078C, strain PAC10, active compounds read low.
Setting [7] is: locus YGR229C, strain SMI1, active compounds read low.
[8] abbreviates: locus YHR030C, strain SLT2, active compounds read low.
[9] abbreviates: locus YHR087W, strain rtc3, active compounds read low.
[10] abbreviates: locus YJL187C, strain SWE1, active compounds read low.
Setting [11] is: locus YJR043C, strain POL32, active compounds read low.
[12] abbreviates: locus YJR075W, strain HOC1, active compounds read low.
[13] abbreviates: locus YKL190W, strain CNB1, active compounds read low.
Setting [14] is: locus YLR039C, strain RIC1, active compounds read low.
Setting [15] is: locus YLR058C, strain SHM2 (second series), active compounds read low.
[16] abbreviates: locus YLR085C, strain ARP6, active compounds read low.
Setting [17] is: locus YLR262C, strain YPT6, active compounds read low.
[18] abbreviates: locus YML094W, strain GIM5, active compounds read low.
Where [19] appears, read: locus YMR219W, strain ESC1, active compounds read low.
Setting [20] is: locus YMR263W, strain SAP30, active compounds read low.
Setting [21] is: locus YNL153C, strain GIM3, active compounds read low.
The mark [22] stands for this setting: locus YNL298W, strain CLA4 (second series), active compounds read low.
Setting [23] is: locus YNL322C, strain KRE1, active compounds read low.
Setting [24] is: locus YNR030W, strain Alg12, active compounds read low.
Setting [25] is: locus YPL055C, strain LGE1, active compounds read low.
The mark [26] stands for this setting: locus YPL241C, strain CIN2, active compounds read low.
Setting [27] is: locus YPR135W, strain CTF4, active compounds read low.
Setting [28] is: locus YMR307W, strain GAS1, active compounds read low.

The campaign covered roughly 5,500 compounds. About 2,000 (36%) were called active. Not shown: some 18% with an inconclusive outcome. The list shows a part of the results. Unmarked numbers belong to inactive results. Cut-off read from the data, not from the text of the source: active = normalized growth mostly below about 0.91 (no sharp cut-off); inconclusive = no clear call, values can overlap the other calls; inactive = mostly above about 0.92.

Consider `O=c1[nH]c2cccnc2[nH]c1=O`, for which the normalized growth is 0.999 under setting [1]; 1.02 under setting [2]; 1.01 under setting [3]; 0.995 under setting [4]; 1 under setting [5]; 1.01 under setting [6]. In addition, the normalized growth under setting [7] is 0.997; the normalized growth under setting [8] was 1.03; the normalized growth under setting [9] was 1; the normalized growth under setting [10] is 0.992; the normalized growth under setting [11] was 1.01; the normalized growth under setting [12] was 0.969. Further, the normalized growth under setting [13] is 0.995; the normalized growth under setting [14] is 1; the normalized growth under setting [15] is 1; the normalized growth under setting [16] is 1.01; the normalized growth under setting [17] is 0.979; the normalized growth under setting [18] is 1.02. Also, the normalized growth is 1.03 under setting [19]; 1.01 under setting [20]; 1.04 under setting [21]; 1.04 under setting [22]; 0.998 under setting [23]; 1.01 under setting [24]. The normalized growth was 0.965 under setting [25], 1.01 under setting [26] and 1.06 under setting [27].
`O=c1[nH]c2ccccc2c2ccccc12`: the normalized growth is 1.04 (locus YAL040C, strain CLN3, active compounds read low); 1 (locus YCL061C, strain MRC1 (second series), active compounds read low); 0.983 under setting [4]; 1.01 (locus YDR363W, strain ESC2, active compounds read low); 0.987 (locus YER002W, strain NOP16, active compounds read low); 0.979 under setting [28]. In addition, the normalized growth was 0.779 (active) under setting [21]; 0.975 (locus YNL175C, strain NOP13, active compounds read low); 0.967 (locus YNL197C, strain WHI3, active compounds read low); 1.01 (locus YNL224C, strain SQS1, active compounds read low); 0.983 under setting [23]; 0.945 (locus YOR083W, strain WHI5 (second series), active compounds read low).
Take `CCCCCCCc1c(O)c2ccccc2[nH]c1=O`: the normalized growth under setting [1] was 1.01; the normalized growth under setting [2] is 0.998; the normalized growth (locus YCL061C, strain MRC1, active compounds read low) is 1.01; the normalized growth under setting [3] is 1; the normalized growth under setting [4] is 0.962; the normalized growth under setting [5] was 1.01. The normalized growth by setting is: under setting [6], 1; under setting [7], 1.01; under setting [8], 0.989; under setting [9], 1; under setting [10], 1; under setting [11], 1. In addition, the normalized growth runs as follows: under setting [12], 1; under setting [13], 1.01; under setting [14], 1.01; under setting [15], 1.01; under setting [16], 1.01; under setting [17], 1.02. Moreover, the normalized growth under setting [18] is 1.01; the normalized growth under setting [19] is 1.02; the normalized growth under setting [20] was 1.01; the normalized growth under setting [28] is 0.961; the normalized growth (locus YNL128W, strain TEP1, active compounds read low) is 1.01; the normalized growth under setting [21] is 1.01. The normalized growth runs as follows: under setting [22], 1.03; under setting [23], 0.997; under setting [24], 1.02; under setting [25], 1.02; under setting [26], 1.02; under setting [27], 1.07.
